The values that follow come from PubChem BioAssay AID1903 (Southern Research Specialized Biocontainment Screening …, 2009).

Each structure is given as a SMILES string. Screen size: about 310,000 compounds; about 1,200 (0.39%) were called active. The list is a sample of the results. Entries with a potency or affinity are not part of this list. Values without a mark were called inactive. How the calls were made is not given here.

The target of the experiment is Large T antigen (Simian virus 40) (UniProt P03070). Kind of experiment: TAg ATPase/helicase activity blockers – biochemical (AID 1903). Conditions: SV40 large T antigen ATPase/helicase inhibition assay; at 20 µM; stronger effect = higher value.
Chain of Large T antigen (Simian virus 40) (P03070 whole entry, looked up): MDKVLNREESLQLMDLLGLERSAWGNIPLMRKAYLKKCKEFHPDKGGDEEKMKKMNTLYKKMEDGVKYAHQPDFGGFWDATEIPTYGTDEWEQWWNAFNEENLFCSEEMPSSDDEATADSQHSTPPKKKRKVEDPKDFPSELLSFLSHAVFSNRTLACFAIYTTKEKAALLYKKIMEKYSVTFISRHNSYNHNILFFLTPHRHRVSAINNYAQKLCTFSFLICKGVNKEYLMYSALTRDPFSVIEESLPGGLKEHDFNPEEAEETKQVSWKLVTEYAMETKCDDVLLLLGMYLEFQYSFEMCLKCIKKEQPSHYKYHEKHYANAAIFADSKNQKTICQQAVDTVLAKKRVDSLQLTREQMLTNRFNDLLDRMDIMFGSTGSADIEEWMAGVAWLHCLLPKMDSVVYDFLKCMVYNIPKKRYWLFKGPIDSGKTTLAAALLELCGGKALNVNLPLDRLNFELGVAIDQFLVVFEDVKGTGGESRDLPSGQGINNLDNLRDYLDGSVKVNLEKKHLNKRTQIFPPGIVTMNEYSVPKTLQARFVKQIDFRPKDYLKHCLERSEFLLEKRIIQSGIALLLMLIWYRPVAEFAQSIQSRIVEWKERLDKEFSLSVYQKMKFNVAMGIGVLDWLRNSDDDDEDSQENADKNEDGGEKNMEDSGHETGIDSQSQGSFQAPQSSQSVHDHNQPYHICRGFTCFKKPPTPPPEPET
As to `COc1ccc(N2CCN(C(=S)NCc3ccc(C)cc3)CC2)cc1`, the inhibition (in general, the change of the read-out against control, counted positive when it falls) is 5.85%.
Take `CCCCCC(=O)NC(NC(=S)Nc1ccc(S(N)(=O)=O)cc1)C(Cl)(Cl)Cl` (centres undefined): the inhibition was 7.24%.
Consider `O=C(Nc1cccc(N2CCCC2)c1)c1cccs1`, for which the inhibition was 7.12%.
Consider `O=C(Nc1cccc(-n2cnnn2)c1)c1cccs1`, for which the inhibition was 6.94%.
Turning to `CN1CCCN(C(=O)CSc2ccccc2)CC1`, the inhibition is 27.3%.
On to `Cc1ccc(/C=C/C(=O)NCc2ccco2)o1`, for which the inhibition is 16.3%.
For `O=C1C(=Cc2cccn2-c2ccc(O)cc2)C(=O)c2ccccc21`, the inhibition is 3.5%.
With `O=C1NC(=S)N/C1=C/c1cccn1-c1ccc([N+](=O)[O-])cc1`, the inhibition is 5.15%.
With `COc1ccc(N(CC(=O)Nc2ccc(C)cc2C)S(=O)(=O)c2c(C)n[nH]c2C)cc1`, the inhibition is 17.7%.
Take `O=C(COC(=O)c1n[nH]c2ccccc12)Nc1cccc(S(=O)(=O)N2CCOCC2)c1`: the inhibition is 7.02%.
As for `CCOc1ccc(NS(=O)(=O)c2ccc3[nH]c(=O)oc3c2)cc1`, the inhibition was 1.63%.
As for `CCOc1ccc(S(=O)(=O)Nc2ccc(O)c(Sc3ncn[nH]3)c2)cc1`, the inhibition is 6.38%.
For `O=C(c1ccc(S(=O)(=O)Nc2ccc(F)cc2)cc1)N1CCN(c2ccccn2)CC1`, the inhibition was 10.4%.
For the molecule `COc1cc(/C=C2/SC(=O)NC2=O)ccc1OC(=O)c1ccco1`, the inhibition was 15.8%.
As to `COc1cc(/C=C2\C(=O)N(c3ccc(S(N)(=O)=O)cc3)N=C2C)ccc1OC(=O)c1ccco1`, the inhibition is 32.1%.
As to `COc1cc(/C=C2/C(=O)NN(c3cccc(C)c3)C2=O)cc([N+](=O)[O-])c1O`, the inhibition is 12.9%.
Regarding `COc1cc(/C=C2\C(=O)NN(c3ccc(C)cc3)C2=O)cc([N+](=O)[O-])c1O`, the inhibition was 36.6%.
For the molecule `COc1cc(/C=C2/C(=O)NN(c3ccc(Cl)cc3)C2=O)cc(Br)c1O`, the inhibition was 32.1%.
As to `COC(=O)c1ccc(N2NC(=O)/C(=C/c3ccc(OC)c(OC)c3)C2=O)cc1`, the inhibition was 23.8%.
On to `O=C(c1cccc2nc3ccccc3nc12)N1CCOCC1`, for which the inhibition is 13.7%.
Consider `Cc1ccccc1N1C(=O)c2cccc([N+](=O)[O-])c2C1=O`, for which the inhibition was 18.8%.
As for `Cc1cccn2c(CNCCSc3nccn3C)c(C(=O)N3CCCCC3)nc12`, the figure is 14.5%; as for `O=C(Nc1nncs1)Oc1ccccc1`, 14.9%.
On to `CCCCc1nc(SCC(=O)N2CCCC2)c2c(=O)n(C)c(=O)n(C)c2n1`, for which the inhibition is 8.36%.
Turning to `O=C(NNC(=O)C1CC=CCC1)c1ccccc1O` (centres undefined), the inhibition is -2.59%.
As to `O=C(Nc1nccs1)C1CC=CCC1` (centres undefined), the inhibition is 2.9%.
Consider `O=C(Nc1ccc(F)cc1)c1ccc(NC(=O)C2CCCO2)cc1` (centres undefined), for which the inhibition is 1.01%.
With `O=C(Nc1ccc(F)cc1)C1CCCO1` (centres undefined), the inhibition was 22.1%.
The result for `O=C(Nc1cccc(O)c1)c1ccc(NC(=O)C2CCCO2)cc1` (centres undefined) reads 12.5%; that for `O=C(Nc1ccc(Oc2ccc(NC(=O)C3CCCO3)cc2)cc1)C1CCCO1` (centres undefined), 5.21%.
Take `COc1ccc(OC)c(CC(=O)NC(c2ccccc2)c2ccccc2)c1`: the inhibition is 5.47%.
As for `O=C(N=Nc1c(O)[nH]c2ccccc12)c1cc(-c2ccc(F)cc2)n[nH]1`, the figure is 7.92%; as for `O=C(c1ccncc1)N1CCN(C(=O)c2ccco2)CC1`, 6.56%; as for `O=S(Cc1cc(Oc2ccccc2)nc(-c2ccccc2)n1)c1ccccc1` (centres undefined), 16.4%.
As for `CN1CCN(c2ccc(CNC(=O)c3ccco3)cc2)CC1`, the inhibition is 9.25%.
Turning to `O=C(CCCN1C(=O)CSc2ncccc21)N1CCN(Cc2ccccc2)CC1`, the inhibition was -0.33%.
The result for `COc1cccc(N/C(SCc2ccccc2F)=C(/C#N)C(=O)NCc2cccs2)c1` reads 2.65%; that for `Cc1ccc2[nH]c(=O)c(CN(Cc3ccccc3)C(=S)NCCCN(C)C)cc2c1`, 2.51%.
For the molecule `NC(=O)c1cc(N)ccc1N1CCCC1`, the inhibition is 18.4%.
The result for `NC(=O)c1cc(N)ccc1N1CCCCC1` reads 36%.
As for `COc1ccc(N(CC(=O)N2CCCC2)S(=O)(=O)c2ccc(NC(C)=O)cc2)cc1`, the figure is -2.23%; as for `O=C(CCc1ccccc1)Nc1nc2nc(-c3ccccc3)cc(=O)n2[nH]1`, -26.7%.
For the molecule `C/C(O)=C(/C#N)c1nc2ccccc2[nH]1`, the inhibition was 7.8%.
With `C/C(O)=C(\C#N)c1nc2ccccc2[nH]1`, the inhibition is 1.46%.
As for `O=S(=O)(c1cc(-c2nnc(-c3ccc(Br)cc3)o2)ccc1Br)N1CCCCCC1`, the figure is 4.66%.
For `CN(C)c1nn(C(=O)Nc2cccc(C(F)(F)F)c2)cc1-c1ccccc1`, the inhibition was 23.9%.
With `O=C(Nc1ccc(Cl)cc1Cl)c1ccc(-c2ccccc2)cc1`, the inhibition is 3.2%.
As for `CN1CCN(S(=O)(=O)c2cnccc2N2CCN(c3cccc(Cl)c3)CC2)CC1`, the figure is 25%; as for `Cc1c(C(=O)/C=C/N(C)C)nnn1-c1ccc(F)c(Cl)c1`, 10.7%.
As to `CC(NS(=O)(=O)c1ccc(Br)cc1)C(N)=O` (centres undefined), the inhibition was 3.6%.
Consider `COc1ccc(/C=N/NC(=O)c2ccc(Cn3cc([N+](=O)[O-])cn3)o2)cc1O`, for which the inhibition was 17.9%.
Take `COc1ccc(/C=N/NC(=O)c2ccc(N)cc2)cc1Cn1cc([N+](=O)[O-])cn1`: the inhibition is -3.89%.
Take `Cc1c(Cl)c([N+](=O)[O-])nn1Cc1ccc(C(=O)N/N=C\c2cccc(Br)c2)o1`: the inhibition is -0.98%.
For the molecule `Cc1c(Cl)c([N+](=O)[O-])nn1Cc1ccc(C(=O)N/N=C\c2ccccn2)o1`, the inhibition was 6.44%.
Regarding `COc1ccc(/C=N/NC(=O)c2ccccc2O)cc1Cn1cc([N+](=O)[O-])cn1`, the inhibition is 12.7%.
For the molecule `COc1ccc(/C=N/NC(=O)c2ccncc2)cc1CN1CCOCC1`, the inhibition is 14.2%.
As for `COc1ccc(/C=N/NC(=O)c2cccc(Br)c2)cc1CN1CCOCC1`, the inhibition is 4.55%.
As for `COc1cc(/C=N\NC(=O)c2ccc(Cn3cc(Br)c([N+](=O)[O-])n3)o2)cc(OC)c1O`, the inhibition was 32.8%.
As for `Cc1ccc([N+](=O)[O-])c(C(=O)N/N=C/c2cccnc2)c1`, the inhibition was 13.6%.
